Compounds with a hit are over-represented: about 10% of the library has one in this group of screens.
CtBP-E1A blk: blocks the CtBP interaction with E1A | AID 651724 | AlphaScreen GST-E1A/His-CtBP binding, 1536-well; active compounds read low | 340,000 tested, 0.49% active | activity change, % (test concentration not listed); in the data active means activity change below about -65%; inconclusive means mostly about -30% to -63%; further: on the % scale 0 is the no-effect control and ±100 the full control effect
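AlphaScreen with 125 nM GST-E1A and 125 nM His-CtBP (5X stocks) in Tris pH 8.0, 300 mM NaCl, BSA, Tween 20, TCEP. Compounds preincubated 2 h at 37 deg C, then glutathione donor/nickel acceptor beads added for 1 h at 37 deg C in dark.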
BAZ2B block: inhibitors of human BAZ2B bromodomain; AID 504333; Potency, µM (series often up to 114 µM), inactives show top-dose activity change, negative = inhibition, most hits filed as inhibitors; Q9UIF8; AlphaScreen BAZ2B-H3K14Ac peptide displacement; 360,000 tested, 4.4% active; further: potency means the concentration at half of the fitted maximal effect; on the % scale 0 is the no-effect control and ±100 the full control effect; nearly all actives have a fitted effect of over 60% in size
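BAZ2B 50 nM plus b-H3(5-23)K14Ac 50 nM, PBS pH 7.4/0.01% Tween-20, 30 min RT; compound added (max 110 uM), 30 min RT; streptavidin donor/Ni-chelate acceptor beads 10 ug/mL final, 20 min dark; AlphaScreen read.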
JMJD2A Tudor: inhibitors of human JMJD2A Tudor domain; O75164; AlphaScreen JMJD2A-Tudor / H3K4me3 peptide binding; Potency, µM (series often up to 114 µM), without a hit: at the top dose activity change, negative = inhibition, hits mostly inhibitors; 390,000 tested, 4.4% active; further: potency means the concentration at half of the fitted maximal effect; on the % scale 0 is the no-effect control and ±100 the full control effect; nearly all actives have a fitted effect of over 50% in size
Six1-Eya2 inh: inhibitors of human Six1/Eya2 interaction; Q15475+O00167; AlphaScreen GST-Six1/His-Eya2 binding, biochemical; active compounds read low; activity change, % (concentration not given with the values); 360,000 tested, 0.56% active; in the data active means activity change below about -65%; inconclusive means mostly about -30% to -63%; further: on the % scale 0 is the no-effect control and ±100 the full control effect
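GST-Six1 + His-Eya2 (5X stock: 250/500 nM); Tris pH 8.0, 300 mM NaCl, 0.05% BSA, 0.02% Tween 20; GSH donor/Ni acceptor beads; 1 h 37 °C dark; AlphaScreen readout.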
G9a block: inhibitors of human histone lysine methyltransferase G9a; 350,000 tested, 8.8% active; AID 504332; Q96KQ7; G9a H3K9 monomethylation, AlphaScreen, 2 h; Potency, µM (top dose mostly 102 µM), without a hit: top-dose activity, negative = inhibition, actives largely listed as inhibitors; further: potency means the concentration at half of the fitted maximal effect; on the % scale 0 is the no-effect control and ±100 the full control effect; nearly all actives have a fitted effect of over 75% in size
Target sequence (Q96KQ7 913-1193 limits assumed): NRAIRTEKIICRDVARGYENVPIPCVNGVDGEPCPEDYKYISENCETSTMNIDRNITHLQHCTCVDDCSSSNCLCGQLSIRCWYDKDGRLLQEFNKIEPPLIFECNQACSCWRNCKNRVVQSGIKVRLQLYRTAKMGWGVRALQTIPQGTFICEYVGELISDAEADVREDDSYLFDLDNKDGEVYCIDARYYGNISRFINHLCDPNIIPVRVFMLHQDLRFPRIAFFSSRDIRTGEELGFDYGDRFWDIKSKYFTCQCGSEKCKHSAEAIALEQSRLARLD
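Quantitative HTS format: methyltransferase activity on a biotin-tagged H3K9 peptide is measured by AlphaScreen, using a rabbit anti-monomethyl-H3K9 antibody with streptavidin donor and anti-IgG acceptor beads. Final levels are 20 nM enzyme, 500 nM peptide, 20 uM SAM; 2 h RT.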
HP1b binding inh: HP1-beta chromodomain-methylated histone interaction inhibition; P83916; AlphaScreen HP1-beta / biotin-H3K9me3 peptide binding; Potency, µM (highest dose often 114 µM), inactives show at the top dose activity change, negative = inhibition, usual class: inhibitors; 390,000 tested, 0.56% active; further: potency means the concentration at half of the fitted maximal effect; nearly all actives have a fitted effect of over 70% in size
Target sequence (P83916 whole entry, looked up): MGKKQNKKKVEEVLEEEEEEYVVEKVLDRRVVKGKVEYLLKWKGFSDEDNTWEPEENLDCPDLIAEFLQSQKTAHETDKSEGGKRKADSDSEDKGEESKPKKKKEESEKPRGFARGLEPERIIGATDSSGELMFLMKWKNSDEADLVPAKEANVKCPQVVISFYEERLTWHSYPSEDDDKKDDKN
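AlphaScreen: HP1-beta (50 nM) preformed 30 min with biotin-H3(1-18)K9me3 peptide (50 nM) in PBS pH 7.4, 0.01% Tween-20. Compound added for 30 min at RT, then streptavidin donor/nickel chelate acceptor beads (10 ug/mL) for 30 min.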
Numbers without * were called inactive; u = inconclusive; x = not tested or not shown; [ ] = another dose, or the depositor's remark. Unless noted, the call rests on the fitted dose curve; in most records, active means well fitted inhibition curve with a large enough effect; inconclusive means small, poorly fitted or top-dose-only effect; inactive means no such curve, though single readings can be large or run the other way.

SMILES	CtBP-E1A blk	BAZ2B block	JMJD2A Tudor	Six1-Eya2 inh	G9a block	HP1b binding inh
COc1ccc(S(=O)(=O)c2c(O)c3ccc(C(=O)Nc4cccc(F)c4)cc3[nH]c2=O)cc1	x	u	-6.0%	-65.8*	u	22.6%
O=C(CBr)c1ccc([N+](=O)[O-])c(CS(=O)(=O)c2ccc(Cl)cc2)c1	x	-37.8%	u	0.4	7.08µM*	18.3%
CCCCN(C(=O)Cc1ccc(S(=O)(=O)N2CCOCC2)s1)c1c(N)n(CCCC)c(=O)[nH]c1=O	1.8	4.4%	-7.6%	-0.1	56.2µM*	28.4%
O=C(N/N=C/c1ccc(F)cc1)c1cccc(NC(=O)c2ccc(F)cc2)c1	-16.3	-15.8%	-5.3%	u	27.0%	18.2%
CC[n+]1c(C)n(C)c2cc(S(=O)(=O)N(C)C)ccc21	8.7	-38.9%	u	5.8	x	20.4%
CCc1ccc(Sc2cc(C(=O)O)c3ccccc3n2)cc1	x	-3.6%	-4.6%	x	4.9%[59 µM]	39.4%
Cc1ccc(-n2c(C)cc(/C=N/NC(=O)CC3(C)OCCO3)c2C)c(C)c1	-5.4	u	-34.8%	-5.5	u	18.2%
Cc1cc(C(=O)CN2CCC(C)CC2)c(C)n1-c1ccccc1F	-10.9	-6.6%	-24.9%	-13.1	50.1µM*	-2.4%
Cc1ccc(S(=O)(=O)NCCNC(=O)c2nonc2N)cc1	2.2	6.9%	-7.4%[57.1 µM]	-3.1	3.7%[2.33 µM]	35.9%
Cc1ccc(CN2CCN(Cc3ccccn3)CC2CCO)cc1 (stereo not given)	1.5	56.2µM*	-11.8%	-3.7	0.6%	31.6%
CC(=O)C1=CCC(c2ccccc2)N(S(=O)(=O)c2ccc(Cl)cc2)C1 (stereo not given)	1.8	x	x	3.4	x	x
CCCN1CCC(=NNc2ccc(S(N)(=O)=O)cc2[N+](=O)[O-])CC1	13.9	-22.6%	-25.3%	-21.0	14.1µM*	0.5%
Cc1ccccc1C(=O)Nc1cc2c(cc1N1CCOCC1)n(C)c(=O)n2C	x	50.1µM*	-16.4%	x	-22.2%[59 µM]	7.0%
CCN(CC)c1ccc(NC(=O)/C=C/c2cc(Br)ccc2OC)cc1	u	8.91µM*	3.98µM*	u	1.9%[0.0925 µM]	u
O=C(COC(=O)c1ccc(Cl)nc1)Nc1ccc(S(=O)(=O)N2CCCC2)cc1	-0.9	9.5%	-10.5%	-5.9	44.7µM*	47.6%
COc1ccc2cc(CNc3ccc(OC)c(OC)c3)c(=O)n(CC(=O)Nc3ccc(C)cc3)c2c1	x	-12.7%	2.4%	x	2.82µM*	23.1%
CCCCCCCC/C=C\C/C=C\C/C=C\CCCC(=O)NCCO	x	x	x	x	30.4%[59 µM]	x
Cc1nn(C)cc1CN(C)C(=O)c1ccc(OC2CCN(Cc3ccccn3)CC2)cc1	-3.6	u	56.2µM*	-2.6	u	29.4%
Cc1ccc2nc(Cl)nc(-c3ccccc3)c2c1	0.0	1.5%	-5.8%	5.9	19.8%	13.7%
Cn1c2ccccc2c2c(C(=O)NCc3ccco3)cn(C3CCCCC3)c(=O)c21	-0.5	u	-33.3%	-0.2	u	5.8%
CC(=O)c1cccc(NC(=S)NNC(=O)c2ccco2)c1	x	4.8%	3.4%	-0.2	35.5µM*	32.6%
CC(C)NC(=O)c1sc(=S)n2c1[nH]c(=O)c1ccc(C(=O)NCCc3ccc(Cl)cc3)cc12	x	-23.8%	35.5µM*	0.9	44.7µM*	-21.2%[57 µM]
CC(C)[C@H](NC(=O)OC(C)(C)C)c1nnc(S(=O)(=O)Cc2c(F)cccc2Cl)o1	5.1	0.8%	5.1%	4.2	u	47.7%
CCOC(=O)C1CCN(C(=O)c2ccccc2NC(=O)c2ccc(Br)cc2)CC1	-1.4	3.6%	-9.4%	19.1	10.3%[59 µM]	-1.5%
COc1ccc2nc(CCN(C)C(=O)C3CCC(=O)N(Cc4cccc(F)c4)C3)[nH]c2c1 (stereo not given)	2.1	50.1µM*	-31.1%	1.5	7.4%	19.0%
SMILES	CtBP-E1A blk	BAZ2B block	JMJD2A Tudor	Six1-Eya2 inh	G9a block	HP1b binding inh
COc1cccc(CNC(=O)c2ccc3c(c2)nc2n3CCC(C)C2)c1 (stereo not given)	x	9.4%	-7.5%	x	1.2%[59 µM]	29.0%[57 µM]
COc1cccc(NCc2ccc([N+](=O)[O-])s2)c1	-6.9	u	u	-14.2	12.6µM*	u
COc1ccc(Nc2ccc(OC)cc2)cc1	u	20µM*	50.1µM*	u	x	39.8µM*
CC(C)N1CSC(=S)N(Cc2ccccc2)C1	-5.6	-10.2%	-14.3%	-0.2	31.6µM*	9.2%
CC(C)CN(C(=O)CSc1nn(-c2ccc(Cl)cc2)c(=S)s1)C1CCS(=O)(=O)C1 (stereo not given)	10.0	0.5%	-14.6%	0.2	20µM*	4.7%
CC(=O)C(=Cc1ccccc1)c1ccccc1	3.3	x	x	3.2	x	x
CCOc1ccccc1C(=S)NC1CCCCC1	4.2	8.1%	-1.4%	10.6	35.5µM*	25.3%
CC1CCCCN1S(=O)(=O)c1ccc(C(=O)Nc2nnc(C3=COCCO3)o2)cc1 (stereo not given)	-16.7	89.1µM*	-28.5%	0.2	2.0%	22.8%
CC(C)(C)C1CCC2(CC1)SCC(=O)N2c1ccccc1 (stereo not given)	7.4	-27.8%[57.1 µM]	-5.8%	0.2	21.0%	25.4%
CC(C)OCCCN1CC(=O)N2C(c3cccc([N+](=O)[O-])c3)c3[nH]c4ccccc4c3C[C@H]2C1=O (stereo not given in full)	2.8	-25.1%	-34.1%	-7.3	-15.5%	-2.2%
O=C(O)c1nccnc1C(=O)Nc1ccc(Oc2c(Cl)cccc2Cl)nc1	3.0	u	-22.9%	3.4	x	14.2%
CCCCN(C(=O)c1cccc(-n2cccc2)c1)c1c(N)n(Cc2ccccc2)c(=O)[nH]c1=O	x	44.7µM*	x	x	10.7%[0.501 µM]	x
Cc1ccc(C2CC2c2n[nH]c(=S)n2-c2cccc(C)c2)cc1 (stereo not given)	x	-30.6%	-27.1%[11.4 µM]	-19.3	14.1µM*	-19.1%
C=C(CN(C)C)C(=O)c1cc(C)ccc1C	8.8	x	89.1µM*	3.7	x	35.5µM*
COCCN(C(=O)CSCc1ccccc1)c1c(N)n(Cc2ccccc2)c(=O)[nH]c1=O	9.1	8.4%	0.0%	2.2	u	39.1%
Cc1ccc(S(=O)(=O)Nc2cc(=O)[nH]c(SCC(=O)Nc3ccccc3Cl)n2)cc1	5.1	56.2µM*	-2.4%	-9.3	56.2µM*	43.5%
CCOc1ccc2c(c1)c(=O)c(C(=O)c1ccc(C)cc1)cn2Cc1ccccc1OC	x	u	-27.9%	x	-48.2%[59 µM]	1.7%
Cc1ccc(C2C(C(=O)c3cc4ccccc4o3)=C(O)C(=O)N2CCN2CCOCC2)cc1 (stereo not given)	x	-28.5%	u	1.8	39.8µM*	4.5%[57 µM]
O=C(OCc1ccccc1)N1CCCC1/C=C/CN1CCOCC1 (stereo not given)	-0.8	-9.9%	-18.9%	6.7	-4.0%	3.2%
COc1cccc(CN2CCNC(=O)C2CC(=O)N(C)C2CCCCC2)c1 (stereo not given)	2.1	-19.9%	-13.6%	3.5	50.1µM*	31.5%
